In PubChem BioAssay (Tox21):
Where “and” joins values, the source holds several entries; their conditions need not be identical. Equal values may be shown once. Inconclusive results are not listed. Entries that show only a call come without a potency. Some compounds were tested as several samples or in several runs, with calls that do not always agree. Calls of active or inactive are those of the source. Unless noted, calls follow the shape of the dose curve; as a rule, active = well fitted curve in the direction sought with a large enough effect in the repeat runs; inconclusive = weak or mixed curves; inactive = no such curve, though single readings can be large; an effect the other way counts as inactive or inconclusive.

Key:
[1] = A CellTox Green Cytotoxicity Assay to monitor cytotoxicity in HEK293 cells - 32 hour (AID 1224881); also: nearly all actives have a fitted effect of over 40% in size
In short: (§1)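 Cytotoxicity was tracked continuously in HEK293 cells by a DNA-binding dye excluded from viable cells. Compounds were transferred in DMSO 5 h after seeding; fluorescence was recorded at intervals up to 40 h.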

[2] = A CellTox Green Cytotoxicity Assay to monitor cytotoxicity in HepG2 cells - 0 hour (AID 1224882); also: nearly all actives have a fitted effect of over 35% in size
In short: (§2)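 Real-time, homogeneous cytotoxicity readout: dead-cell DNA staining by CellTox Green in HepG2 monolayers, fluorescence measured at timed intervals up to 40 h of continuous compound exposure.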

[3] = A CellTox Green Cytotoxicity Assay to monitor cytotoxicity in HepG2 cells - 32 hour (AID 1224883); also: nearly all actives have a fitted effect of over 50% in size; also: potency is read from the fitted curve at half-maximal effect
In short: as §2

[4] = A CellTox Green Cytotoxicity Assay to monitor cytotoxicity in HEK293 cells - 8 hour (AID 1224884); also: nearly all actives have a fitted effect of over 35% in size
In short: as §1

[5] = qHTS RealTime-Glo MT Cell Viability Assay in HepG2 cells - 16 hour (AID 1224885); also: nearly all actives have a fitted effect of over 50% in size
In short: (§3)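 HepG2 cells were seeded at 600 cells/well together with NanoLuc luciferase and a cell-permeant prosubstrate, preincubated 5 h at 37 C/5% CO2, then pin-dosed with compounds in DMSO. Nonlytic luminescence from viable cells was read at each time point.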

[6] = qHTS RealTime-Glo MT Cell Viability Assay in HEK293 cells - 24 hour (AID 1224886); also: nearly all actives have a fitted effect of over 50% in size; also: potency is read from the fitted curve at half-maximal effect
In short: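 HEK293 cells were seeded at 600 cells/well together with NanoLuc luciferase and cell-permeant prosubstrate, preincubated 5 h at 37 C/5% CO2, then given compound in DMSO by pintool. Luminescence from viable-cell prosubstrate reduction was read repeatedly over 40 h.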

[7] = qHTS RealTime-Glo MT Cell Viability Assay in HEK293 cells - 8 hour (AID 1224887); also: top concentration of the series differs between compounds; nearly all actives have a fitted effect of over 50% in size
In short: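 Nonlytic bioluminescent viability monitoring. HEK293 at 600 cells/well with reagent; 5 h settle; compound transfer by pintool; plates held at 37 C and read at set time points.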

[8] = A CellTox Green Cytotoxicity Assay to monitor cytotoxicity in HEK293 cells - 16 hour (AID 1224888); also: nearly all actives have a fitted effect of over 35% in size
In short: as §1

[9] = qHTS RealTime-Glo MT Cell Viability Assay in HepG2 cells - 0 hour (AID 1224889); also: nearly all actives have a fitted effect of over 50% in size
In short: as §3

[10] = A CellTox Green Cytotoxicity Assay to monitor cytotoxicity in HepG2 cells - 8 hour (AID 1224890); also: nearly all actives have a fitted effect of over 45% in size
In short: as §2

[11] = qHTS assay to identify small molecule antagonists of the estrogen receptor alpha (ER-alpha) signaling pathway using the BG1 cell line in the presence of 0.1 nM 17-beta-estradiol - cell viability counter screen (AID 1259241); also: nearly all actives have a fitted effect of over 40% in size; also: potency is read from the fitted curve at half-maximal effect
In short: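 Following 5 days in phenol red-free medium with charcoal-stripped serum, VM7Luc4E2 cells received test compounds alongside 0.1 nM 17beta-estradiol (final) at 37C for 22 hr. Live cells were then quantified via protease-substrate fluorescence.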

[12] = qHTS assay to identify small molecule antagonists of the androgen receptor (AR) signaling pathway using the MDA cell line in the presence of 0.5 nM R1881 - cell viability counter screen (AID 1259242); also: nearly all actives have a fitted effect of over 45% in size; also: potency is read from the fitted curve at half-maximal effect
In short: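 Cytotoxicity toward MDA-kb2 cells is measured by CellTiter-Fluor live-cell protease fluorescence after 16 hr compound exposure at 37C in the presence of 0.5 nM R1881 stimulator.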

[13] = molecular target: Androgen receptor (Homo sapiens) (UniProt P10275); assay: qHTS assay to identify small molecule antagonists of the androgen receptor (AR) signaling pathway using the MDA cell line in the presence of 0.5 nM R1881 (AID 1259243); also: nearly all actives have a fitted effect of over 50% in size; also: potency is read from the fitted curve at half-maximal effect
Sequence of Androgen receptor (Homo sapiens) (P10275 whole entry, looked up): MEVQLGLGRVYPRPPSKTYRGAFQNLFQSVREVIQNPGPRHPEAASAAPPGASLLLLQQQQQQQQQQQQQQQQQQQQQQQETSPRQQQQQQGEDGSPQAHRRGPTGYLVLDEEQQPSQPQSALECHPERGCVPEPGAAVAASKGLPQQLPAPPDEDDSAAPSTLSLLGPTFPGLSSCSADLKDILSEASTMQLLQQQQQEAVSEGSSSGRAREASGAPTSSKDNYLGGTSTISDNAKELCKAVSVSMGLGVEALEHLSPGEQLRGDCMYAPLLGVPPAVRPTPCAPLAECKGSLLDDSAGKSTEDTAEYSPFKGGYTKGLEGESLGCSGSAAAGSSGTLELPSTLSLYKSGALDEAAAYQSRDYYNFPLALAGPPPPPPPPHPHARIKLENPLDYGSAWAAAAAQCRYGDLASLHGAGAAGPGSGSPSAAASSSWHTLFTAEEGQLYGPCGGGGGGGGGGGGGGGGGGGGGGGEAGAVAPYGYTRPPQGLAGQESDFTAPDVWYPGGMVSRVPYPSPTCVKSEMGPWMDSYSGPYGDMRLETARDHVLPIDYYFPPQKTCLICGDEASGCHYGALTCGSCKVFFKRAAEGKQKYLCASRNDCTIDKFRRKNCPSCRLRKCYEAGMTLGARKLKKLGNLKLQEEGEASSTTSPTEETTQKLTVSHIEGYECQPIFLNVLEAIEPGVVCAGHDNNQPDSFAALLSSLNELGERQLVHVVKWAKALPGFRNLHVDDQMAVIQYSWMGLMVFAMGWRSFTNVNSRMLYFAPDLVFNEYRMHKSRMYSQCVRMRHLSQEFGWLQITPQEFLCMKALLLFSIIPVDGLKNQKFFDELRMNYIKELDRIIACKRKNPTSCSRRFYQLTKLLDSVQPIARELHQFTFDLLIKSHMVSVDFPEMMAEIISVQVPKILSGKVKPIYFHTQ
In short: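 Steps: seed MDA-kb2 cells, incubate 5 hr at 37C; pin-transfer compounds in DMSO; add R1881 to 0.5 nM final; incubate 16 hr; add ONE-Glo, wait 30 min at room temperature; read luminescence.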

[14] = qHTS assay to identify small molecule HDAC inhibitors (AID 1259364); also: top concentration of the series differs between compounds; nearly all actives have a fitted effect of over 45% in size
In short: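 Homogeneous cell-based luminescent assay of endogenous class I/II HDAC activity; HCT-116 cells, 2 h compound exposure, 30 min HDAC-Glo development at RT.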

[15] = qHTS assay to identify small molecule HDAC inhibitors - cell viability counter screen (AID 1259365)
In short: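 HCT-116 wild-type, overnight attachment; 2hr drug exposure, 37C; CellTiter-Glo luminescent ATP readout after 30min RT.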

[16] = qHTS assay to identify small molecule agonists of the sonic hedgehog signaling (Shh) pathway - cell viability counter screen (AID 1259366); also: nearly all actives have a fitted effect of over 50% in size; also: potency is read from the fitted curve at half-maximal effect
In short: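 Compounds in DMSO were pin-transferred onto 3T3 Gli1-Luc cells that had settled 4hr; plates then stood 24hr at 37C and 5% CO2. One hour before the end, CellTiter-Fluor was added and fluorescence recorded.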

[17] = qHTS assay to identify small molecule antagonists of the sonic hedgehog signaling (Shh) pathway - cell viability counter screen (AID 1259367); also: nearly all actives have a fitted effect of over 55% in size; also: potency is read from the fitted curve at half-maximal effect
In short: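 NIH/3T3-derived Gli1-Luc reporter cells (2,000 per well) rested 4 hr at 37 C, then received DMSO compounds plus conditioned medium. After 23 hr of treatment, CellTiter-Fluor was added for 1 hr at 37C and fluorescence read.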

[18] = molecular target: Estrogen receptor (Homo sapiens) (UniProt P03372); assay: qHTS assay to identify small molecule antagonists of the estrogen receptor alpha (ER-alpha) signaling pathway using the BG1 cell line in the presence of 0.1 nM 17-beta-estradiol (AID 1259244); also: nearly all actives have a fitted effect of over 50% in size
Sequence of Estrogen receptor (Homo sapiens) (P03372 whole entry, looked up): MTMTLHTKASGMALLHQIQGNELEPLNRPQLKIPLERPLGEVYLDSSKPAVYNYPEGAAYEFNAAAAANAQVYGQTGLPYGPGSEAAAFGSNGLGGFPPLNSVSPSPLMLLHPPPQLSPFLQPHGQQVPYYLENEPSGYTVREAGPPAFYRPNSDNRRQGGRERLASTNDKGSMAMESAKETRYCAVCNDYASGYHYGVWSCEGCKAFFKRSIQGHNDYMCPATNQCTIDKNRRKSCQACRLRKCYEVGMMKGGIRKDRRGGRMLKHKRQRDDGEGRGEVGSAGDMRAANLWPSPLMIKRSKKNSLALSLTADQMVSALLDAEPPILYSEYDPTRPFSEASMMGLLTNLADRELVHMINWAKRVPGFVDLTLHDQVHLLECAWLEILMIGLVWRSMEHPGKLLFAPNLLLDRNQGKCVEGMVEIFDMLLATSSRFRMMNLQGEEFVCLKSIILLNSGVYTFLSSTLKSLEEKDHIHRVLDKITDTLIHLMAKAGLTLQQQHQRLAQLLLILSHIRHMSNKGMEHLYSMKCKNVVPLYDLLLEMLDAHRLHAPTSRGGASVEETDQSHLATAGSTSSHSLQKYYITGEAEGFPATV
In short: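 After 5 days in hormone-depleted medium (charcoal-stripped serum, no phenol red), VM7Luc4E2 cells were seeded, incubated 24 h, then co-treated with compound and 0.1 nM (final) estradiol for 22 h before luminescence detection.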

[19] = qHTS assay to identify small molecule phospholipidosis (PLD) inducers (AID 1259344; active = well fitted curve in the direction sought with a large enough effect; an effect the other way counts as inactive or inconclusive)
In short: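 HepG2 cells on collagen I, attached 4 h at 37 C, were co-treated with compound and LipidTOX Red dye for 24 h at 37 C, then fixed with paraformaldehyde plus Hoechst 33342 and imaged by high-content microscopy for phospholipid accumulation.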

Row | Structure (SMILES) | Potency [1] | outcome [2] | Potency [3] | outcome [4] | Potency [5] | Potency [6] | Potency [7] | Potency [8] | Potency [9] | outcome [10] | Potency [11] | Potency [12] | Potency [13] | Potency [14] | outcome [15] | Potency [16] | Potency [17] | Potency [18] | outcome [19]
1 | OCc1cccc(Oc2ccccc2)c1 | inactive | inactive | inactive | inactive | inactive | inactive | inactive | inactive | inactive | inactive | inactive | inactive | 31.1 µM (active) | inactive | inactive | inactive | inactive |  | 
2 | CCCCCCCCCCN | inactive | inactive | inactive | inactive | inactive | inactive | inactive | inactive |  | inactive | inactive | inactive |  | inactive | inactive |  | inactive |  | 
3 | CCCCC(C=O)CC (stereo not drawn) | inactive | inactive | inactive and 14.6 µM (active) | inactive | inactive |  | inactive | inactive | inactive |  | inactive | inactive |  | inactive | inactive | inactive | inactive | inactive | 
4 | N[C@H](Cc1c[nH]c2ccccc12)C(=O)O | inactive | inactive | inactive | inactive | inactive | inactive | inactive | inactive | inactive | inactive | inactive | inactive |  | inactive | inactive | inactive | inactive |  | inactive
5 | CCNc1ccccc1 | inactive | inactive | inactive | inactive | inactive |  | inactive | inactive |  |  | inactive | inactive | inactive | inactive | inactive | inactive | inactive |  | 
6 | NCCNCCN | inactive | inactive | inactive | inactive | inactive | inactive | inactive | inactive | inactive | inactive | inactive | inactive |  | inactive | inactive | inactive | inactive |  | inactive
7 | O=C(O)c1ccccc1C(=O)O | inactive | inactive | inactive | inactive | inactive | inactive | inactive | inactive | inactive |  | inactive | inactive |  | inactive | inactive | inactive | inactive | inactive | 
8 | CCCCCCCO | inactive | inactive | inactive | inactive | inactive | inactive | inactive | inactive |  | inactive | inactive | inactive |  | inactive | inactive |  | inactive | inactive | 
9 | C=CCCCCCCCCC(=O)O | inactive | inactive | inactive | inactive | inactive | inactive | inactive | inactive | inactive |  | inactive | inactive |  | inactive | inactive | inactive | inactive |  | inactive
10 | Brc1ccc(Br)c(Br)c1 |  | inactive | inactive | inactive | inactive | inactive | inactive | inactive | inactive | inactive | inactive | inactive |  | inactive | inactive | inactive | inactive | inactive | 
11 | CC(C)CC(C)O (stereo not drawn) | inactive | inactive | inactive | inactive | inactive | inactive | inactive | inactive | inactive | inactive | inactive | inactive |  | inactive | inactive | inactive | inactive | inactive | 
12 | CN(C)c1ccc(Cc2ccc(N(C)C)cc2)cc1 | inactive | inactive | inactive | inactive | inactive | 22 µM (active) and 21.9 µM (active) |  | inactive | inactive |  | inactive | inactive |  | inactive | inactive |  | inactive |  | 
13 | CC(C)=CCl | inactive | inactive | inactive | inactive | inactive | inactive | inactive | inactive | inactive | inactive | inactive | inactive |  | inactive | inactive | inactive | inactive | inactive | 
14 | O=S(=O)(O)c1ccc(N=Nc2c(O)ccc3cc(S(=O)(=O)O)ccc23)cc1 | inactive | inactive | inactive | inactive | inactive | inactive |  | inactive |  | inactive | 30.8 µM (active) and 27.3 µM (active) | 54.7 µM (active) and 27.3 µM (active) |  | inactive | inactive | 30.8 µM (active) and 30.6 µM (active) | 27.4 µM (active) and 27.3 µM (active) | inactive | 
15 | COC(=O)c1cccnc1 | inactive | inactive | inactive | inactive | inactive | inactive | inactive | inactive | inactive |  | inactive | inactive | inactive | inactive | inactive | inactive | inactive |  | inactive
16 | CC(O)CC(C)(C)O (stereo not drawn) | inactive | inactive | inactive | inactive | inactive |  | inactive | inactive |  |  | inactive | inactive |  | inactive | inactive |  | inactive |  | 
17 | CCNC(=S)NCC | inactive | inactive | inactive | inactive | inactive |  | inactive | inactive |  | inactive | inactive | inactive |  | inactive | inactive | inactive | inactive | inactive | 
18 | CC(C)(Oc1ccc(CCNC(=O)c2ccc(Cl)cc2)cc1)C(=O)O | inactive | inactive | inactive | inactive | inactive | inactive | inactive | inactive |  | inactive | inactive | inactive |  | inactive | inactive | inactive | inactive | inactive | inactive
19 | C=CC(=O)OCCC(=O)O | inactive | inactive | inactive | inactive | inactive | inactive | inactive | inactive | inactive |  | inactive | inactive |  | inactive | inactive | inactive | inactive | inactive | 
20 | C[C@]12CCC(=O)C=C1CC[C@@H]1[C@@H]2[C@@H](O)C[C@@]2(C)[C@H]1CC[C@]2(O)C(=O)CO | inactive | inactive | inactive | inactive |  |  |  | inactive |  |  | inactive | inactive | inactive | inactive | inactive | inactive | inactive |  | inactive
21 | O=C1CCCC1 | inactive | inactive | inactive | inactive | inactive | inactive | inactive | inactive |  |  | inactive | inactive |  | inactive | inactive |  | inactive | inactive | 
